Data on twelve compounds can be found in ChEMBL document CHEMBL3433997, “St. Jude Leishmania screening dataset” (2016).

Common to all, as to type: functional
The target in experiment [1] is Solute carrier family 2, facilitated glucose transporter member 1 (Homo sapiens) (UniProt P11166). Put plainly: ST_JUDE_LEISH: Cytotoxicity at 2uM final concentration against transgenic Leishmania Mexicana promastigotes LmGLUT1 that are glucose transport deficient and complemented with the human glucose transporter GLUT1. Activity is measured by DNA content using SYBR green in vitro.
Chain of Solute carrier family 2, facilitated glucose transporter member 1 (Homo sapiens) (P11166 whole entry): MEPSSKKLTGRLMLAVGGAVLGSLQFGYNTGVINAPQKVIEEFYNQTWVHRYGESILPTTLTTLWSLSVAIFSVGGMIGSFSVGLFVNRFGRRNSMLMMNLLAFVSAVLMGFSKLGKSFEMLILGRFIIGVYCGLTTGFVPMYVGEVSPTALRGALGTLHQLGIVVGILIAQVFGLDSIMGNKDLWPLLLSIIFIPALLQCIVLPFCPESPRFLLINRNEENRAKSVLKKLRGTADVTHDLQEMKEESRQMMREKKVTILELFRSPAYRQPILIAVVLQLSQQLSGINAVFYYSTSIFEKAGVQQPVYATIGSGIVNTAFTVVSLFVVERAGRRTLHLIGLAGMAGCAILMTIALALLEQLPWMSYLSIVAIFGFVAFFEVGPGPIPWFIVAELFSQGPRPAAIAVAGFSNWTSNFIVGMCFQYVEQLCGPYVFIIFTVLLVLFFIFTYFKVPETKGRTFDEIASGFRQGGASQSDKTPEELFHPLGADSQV

For experiment [2], the target named is Hexose transporter 1 (Plasmodium falciparum) (UniProt O97467). Description: ST_JUDE_LEISH: Cytotoxicity at 2uM final concentration against transgenic Leishmania Mexicana promastigotes LmPfHT that are glucose transport deficient and complemented with the Plasmodium falciparum hexose transporter. Activity is measured by DNA content using SYBR green in vitro.

Experiment [3] has as its target Glucose transporter (Leishmania mexicana) (UniProt O61059). Description: ST_JUDE_LEISH: Cytotoxicity at 2uM final concentration against transgenic Leishmania Mexicana promastigotes LmGT2 that are glucose transport deficient and complemented with the L. Mexicana glucose transporter 2. Activity is measured by DNA content using SYBR green in vitro.

For the compound `Cc1nn(-c2cccc(C(F)(F)F)c2)c2sc(C(=O)NC3CCN(C(C)C)CC3)cc12`, the inhibition in experiment [1] was 1.73%; in experiment [2], -1.04%; in experiment [3], 1.61%.

Turning to `O=C(NC1CCN(CCCc2ccccc2)CC1)c1ccc(-c2cccc(C(F)(F)F)c2)s1`, the inhibition came out at 1.95% in experiment [1], 1.23% in experiment [2] and 3.77% in experiment [3].

Take `COc1ccccc1C1CCN(C2CCC(NC(=O)/C=C/c3cccc(Cl)c3)CC2)CC1` (stereo unspecified): the inhibition was 3.59% in experiment [1], 0.95% in experiment [2] and -0.85% in experiment [3].

Turning to `Oc1ccc(C2CNCCc3c2cc(O)c(OCc2ccccc2)c3Cl)cc1` (stereo unspecified), the inhibition in experiment [1] was -0.07%; in experiment [2], -1.5%; in experiment [3], 2.54%.

For the compound `CCOc1cc2ncnc(Nc3ccc(OCc4ccccc4OC)c(OC)c3)c2cc1OCC`, the inhibition in experiment [1] was 5.01%; in experiment [2], 2.81%; in experiment [3] it was 0.35%.

Consider `O=C(NCCCCN1CCN(c2cccc3ccccc23)CC1)c1ccc(NC(=O)c2ccc(Cl)cc2)cc1`, for which the inhibition in experiment [1] was determined as 2.65%; in experiment [2] it was 2.81%; in experiment [3] it was 2.29%.

Take `COc1c(C2CCN(CCCCNC(=O)c3cc(-c4ccc(Cl)cc4)sc3C)CC2)ccc2c1CCCC2`: the inhibition in experiment [1] is 0.21%; in experiment [2], 2.22%; in experiment [3], -2.53%.

On to `Cc1ccc(NC(=O)Cc2noc(CC3CCCN3C(=O)N[C@@H](C)c3ccccc3)n2)cc1` (stereo partly specified), for which the inhibition in experiment [1] came to 3.91%; in experiment [2], 2.95%; in experiment [3], 1.32%.

On to `CCCCCCN1CCN(Cc2cccc(NC(=O)c3ccc(Cl)c(Cl)c3)c2)CC1`, for which the inhibition in experiment [1] was 5.8%; in experiment [2], 6.59%; in experiment [3], 4.85%.

Regarding `CN1CCN(S(=O)(=O)c2cccc(Nc3nccc(N(C)c4ccc5c(c4)nc(NC(=O)c4cccs4)n5C)n3)c2)CC1`, the inhibition was -0.55% in experiment [1], 0.27% in experiment [2] and 1.49% in experiment [3].

Regarding `NC1CCN(Cc2cccc(-c3csc(-c4nc5ccccc5[nH]4)c3)c2)C1` (stereo unspecified), the inhibition in experiment [1] is 2.21%; in experiment [2], 1.55%; in experiment [3] it was 4.6%.

For `CC(=O)Nc1nc(C(=O)Nc2ccc(-c3cccc(-c4nc5cc(F)ccc5[nH]4)c3)cc2)cs1`, the inhibition in experiment [1] was 2.47%; in experiment [2], 2.89%; in experiment [3], 3.35%.

A word on the inhibition: it is the drop in the measured response relative to a control, in per cent.
